Results reported in PubChem BioAssay (EPA / NIEHS).
Inconclusive results are not listed. Activity calls are given as the source filed them. How the source made its calls: active means hit-call score of the fitted dose curve at least 0.9, where 1 is the maximum; inconclusive means response in the unintended direction; inactive means score below 0.9.

Key:
[1] = molecular target: human Peroxisome Proliferator-activated Receptor alpha (PPARa), PPARA (gene 5465) (UniProt Q07869); assay: ATG_PPARa_TRANS: Attagene TRANS-FACTORIAL HepG2 Assay for human Peroxisome Proliferator-activated Receptor alpha (PPARa) (AID 2283001);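 on AC50: potency for gain of reporter signal over DMSO so agonist or activator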
human Peroxisome Proliferator-activated Receptor alpha (PPARa), PPARA (gene 5465), sequence (Q07869 whole entry, looked up, the tested form may be a part): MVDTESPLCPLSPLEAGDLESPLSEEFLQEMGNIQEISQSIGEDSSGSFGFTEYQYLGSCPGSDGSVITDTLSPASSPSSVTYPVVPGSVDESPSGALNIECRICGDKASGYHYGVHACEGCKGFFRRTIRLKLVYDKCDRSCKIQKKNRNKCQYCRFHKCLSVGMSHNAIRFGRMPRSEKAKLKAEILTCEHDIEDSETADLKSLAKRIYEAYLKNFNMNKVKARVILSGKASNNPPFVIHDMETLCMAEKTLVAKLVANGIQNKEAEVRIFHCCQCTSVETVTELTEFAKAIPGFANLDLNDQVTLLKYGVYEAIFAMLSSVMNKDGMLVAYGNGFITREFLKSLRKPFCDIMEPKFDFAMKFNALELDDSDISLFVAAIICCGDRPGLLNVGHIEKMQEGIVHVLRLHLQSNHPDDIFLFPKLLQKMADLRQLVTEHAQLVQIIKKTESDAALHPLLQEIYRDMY
How it was run: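 Reporter transcripts quantified by RT-PCR plus capillary electrophoresis after 24 h treatment, fitted upward relative to DMSO. Cells: human HepG2 transiently carrying multiple GAL4-UAS reporter units driven by NR-Gal4 chimeras.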

[2] = molecular target: human Peroxisome Proliferator-activated Receptor delta (PPARd), PPARD (gene 5467) (UniProt Q03181); assay: ATG_PPARd_TRANS: Attagene TRANS-FACTORIAL HepG2 Assay for human Peroxisome Proliferator-activated Receptor delta (PPARd) (AID 2283002)
human Peroxisome Proliferator-activated Receptor delta (PPARd), PPARD (gene 5467), sequence (Q03181 whole entry, looked up): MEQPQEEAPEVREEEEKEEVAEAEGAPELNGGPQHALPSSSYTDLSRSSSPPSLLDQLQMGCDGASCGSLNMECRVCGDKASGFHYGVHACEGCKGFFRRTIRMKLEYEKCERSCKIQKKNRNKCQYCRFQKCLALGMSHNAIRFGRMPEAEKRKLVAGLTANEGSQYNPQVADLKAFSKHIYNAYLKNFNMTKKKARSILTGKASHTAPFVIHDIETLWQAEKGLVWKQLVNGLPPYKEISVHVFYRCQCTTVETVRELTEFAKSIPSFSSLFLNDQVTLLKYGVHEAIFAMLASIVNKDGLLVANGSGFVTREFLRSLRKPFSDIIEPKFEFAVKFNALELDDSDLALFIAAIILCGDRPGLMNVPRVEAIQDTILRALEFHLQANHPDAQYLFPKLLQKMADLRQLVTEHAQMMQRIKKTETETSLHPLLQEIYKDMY
How it was run: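 Cell-based TRANS reporter: HepG2, transient MRTU transfection, 24 h exposure. Readout = reporter mRNA (RT-PCR/CE, 6-FAM). Gain-of-signal fit vs DMSO control.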

[3] = molecular target: Nuclear receptor subfamily 1 group I member 2 (Homo sapiens) (UniProt O75469); assay: ATG_PXR_TRANS: Attagene TRANS-FACTORIAL HepG2 Assay for human Pregnane X Receptor (PXR) (AID 2283008)
Nuclear receptor subfamily 1 group I member 2 (Homo sapiens), sequence (O75469 whole entry, looked up, the tested form may be a part): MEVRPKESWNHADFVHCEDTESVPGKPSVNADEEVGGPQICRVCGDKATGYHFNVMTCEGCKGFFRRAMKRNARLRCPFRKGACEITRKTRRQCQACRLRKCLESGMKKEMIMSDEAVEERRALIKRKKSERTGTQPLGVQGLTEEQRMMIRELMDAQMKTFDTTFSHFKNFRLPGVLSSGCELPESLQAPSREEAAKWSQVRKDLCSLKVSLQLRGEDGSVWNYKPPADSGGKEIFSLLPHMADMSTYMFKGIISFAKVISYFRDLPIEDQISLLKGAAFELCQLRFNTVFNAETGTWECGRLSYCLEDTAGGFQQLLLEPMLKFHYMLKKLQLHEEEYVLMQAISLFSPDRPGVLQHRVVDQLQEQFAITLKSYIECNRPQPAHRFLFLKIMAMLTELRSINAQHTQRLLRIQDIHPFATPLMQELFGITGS
How it was run: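 Multiplexed TRANS reporter panel in HepG2; this component tracks PXR-Gal4-driven reporter mRNA after 24 h dosing, measured by RT-PCR with capillary electrophoresis fluorescence, fitted against DMSO.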

[4] = molecular target: Peroxisome proliferator-activated receptor gamma (Homo sapiens) (UniProt P37231); assay: ATG_PPARg_TRANS: Attagene TRANS-FACTORIAL HepG2 Assay for human Peroxisome Proliferator-activated Receptor-gamma (PPARg) (AID 2283007)
Peroxisome proliferator-activated receptor gamma (Homo sapiens), sequence (P37231 whole entry, looked up, the tested form may be a part): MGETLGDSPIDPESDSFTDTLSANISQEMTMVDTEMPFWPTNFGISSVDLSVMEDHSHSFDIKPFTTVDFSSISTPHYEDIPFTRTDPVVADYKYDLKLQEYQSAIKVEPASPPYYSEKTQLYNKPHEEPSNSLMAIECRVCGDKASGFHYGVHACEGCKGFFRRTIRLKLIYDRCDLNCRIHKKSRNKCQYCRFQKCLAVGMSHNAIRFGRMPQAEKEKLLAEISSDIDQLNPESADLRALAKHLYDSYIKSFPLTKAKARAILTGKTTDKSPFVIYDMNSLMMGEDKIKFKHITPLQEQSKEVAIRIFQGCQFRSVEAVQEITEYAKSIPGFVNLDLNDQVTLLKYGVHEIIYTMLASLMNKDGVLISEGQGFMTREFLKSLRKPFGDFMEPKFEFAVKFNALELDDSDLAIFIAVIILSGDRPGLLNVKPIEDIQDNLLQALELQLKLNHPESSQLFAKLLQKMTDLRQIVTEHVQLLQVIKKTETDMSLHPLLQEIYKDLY
How it was run: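 After 24 h of chemical exposure, transfected HepG2 cells carrying PPARγ-Gal4 chimera reporter constructs are lysed for RNA. Reporter transcripts are measured by RT-PCR and capillary electrophoresis with fluorescent labelling, and gain of signal is fitted versus DMSO.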

[5] = molecular target: human Retinoic Acid Receptor gamma (RARg), RARG (gene 5916) (UniProt P13631); assay: ATG_RARg_TRANS: Attagene TRANS-FACTORIAL HepG2 Assay for human Retinoic Acid Receptor gamma (RARg) (AID 2283009)
human Retinoic Acid Receptor gamma (RARg), RARG (gene 5916), sequence (P13631 whole entry, looked up, the tested form may be a part): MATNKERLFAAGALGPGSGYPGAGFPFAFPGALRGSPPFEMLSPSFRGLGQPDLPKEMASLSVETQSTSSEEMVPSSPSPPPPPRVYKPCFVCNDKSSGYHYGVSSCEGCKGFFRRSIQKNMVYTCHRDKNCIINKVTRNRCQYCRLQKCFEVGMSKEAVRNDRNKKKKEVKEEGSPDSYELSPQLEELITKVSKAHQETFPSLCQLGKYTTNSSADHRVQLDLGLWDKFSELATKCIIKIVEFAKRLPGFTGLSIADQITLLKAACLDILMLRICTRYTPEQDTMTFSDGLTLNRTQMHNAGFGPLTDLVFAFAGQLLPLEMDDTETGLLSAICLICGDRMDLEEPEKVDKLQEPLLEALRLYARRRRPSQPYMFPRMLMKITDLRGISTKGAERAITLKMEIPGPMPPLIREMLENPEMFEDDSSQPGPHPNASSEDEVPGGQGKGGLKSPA
How it was run: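 Transactivation of exogenous RARg-Gal4 fusion measured as reporter transcript induction after 24 h in transfected HepG2 cells. RNA reverse-transcribed, amplified, fluorescently labeled and resolved by capillary electrophoresis; increase relative to DMSO.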

CCCCCCCCCCCCCCCCCC(=O)OCCCCCCCCCCCCCC(C)C
outcome [1]: inactive | outcome [2]: inactive | outcome [3]: inactive

CCCCCC#CC(=O)OC
outcome [1]: inactive | outcome [2]: inactive | AC50 [4]: 12.9 µM (active) | outcome [3]: inactive

NNC(=O)OCc1ccccc1
outcome [1]: inactive | outcome [2]: inactive | outcome [3]: inactive

S=c1[nH][nH]c(=S)s1
outcome [1]: inactive | outcome [2]: inactive | outcome [3]: inactive

C=CCOC(=O)/C=C\C(=O)OCC=C
AC50 [1]: 27.5 µM (active) | outcome [2]: inactive | outcome [3]: inactive

CCCCCCCCCCO[C@@H]1O[C@H](CO)[C@@H](O)[C@H](O)[C@H]1O
outcome [1]: inactive | outcome [2]: inactive | outcome [4]: inactive | outcome [3]: inactive | outcome [5]: inactive

CC1=CC[C@@H](C(C)(C)O)CC1
outcome [1]: inactive | outcome [2]: inactive | outcome [4]: inactive | outcome [3]: inactive

CC(=O)OC(C)(C)C
outcome [1]: inactive | outcome [2]: inactive | outcome [3]: inactive

CN(C)c1ccc(C=O)cc1
outcome [1]: inactive | outcome [2]: inactive | outcome [4]: inactive | outcome [3]: inactive

CCC(C)(CCCC(C)C)OC(C)=O (stereo unspecified)
outcome [1]: inactive | outcome [2]: inactive | outcome [4]: inactive | outcome [3]: inactive

CCCCCCC(C)O (stereo unspecified)
outcome [1]: inactive | outcome [2]: inactive | outcome [4]: inactive | outcome [3]: inactive

CCCCCCOc1ccc(O)cc1
outcome [1]: inactive | outcome [2]: inactive | AC50 [4]: 27.6 µM (active) | AC50 [3]: 15 µM (active) | outcome [5]: inactive

CCCCCc1cccc(=O)o1
outcome [1]: inactive | outcome [2]: inactive | AC50 [4]: 10.6 µM (active) | outcome [3]: inactive

CC(=O)CCc1ccc(O)cc1
outcome [1]: inactive | outcome [2]: inactive | outcome [4]: inactive | outcome [3]: inactive

CCCCCCCCCCCCOCCOS(=O)(=O)O
AC50 [1]: 9.73 µM (active) | outcome [2]: inactive | AC50 [4]: 18.7 µM (active) | outcome [3]: inactive

CCCCOCC(C)OCC(C)O (stereo unspecified)
outcome [1]: inactive | outcome [2]: inactive | outcome [4]: inactive | outcome [3]: inactive
